{"source": "PubChem BioAssay AID588494", "about": "(NMMLSC, 2011)", "note": "The other results are listed elsewhere or left out. A number with no mark means an inactive call.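 How the source made its calls: active means response vs DMSO under 50%, meaning signal dropped by over half, treated as fluorescence quencher; inconclusive means no clear call, values can overlap the other calls; inactive means the rest.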", "data": [{"assay": "quenchers of FAM-labeled RNA aptamer fluorescence, confirmation, artefact control for GRK2 aptamer binding project, biochemical, single concentration, cherry pick 2, flow cytometry (AID 588494);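 further: labelled aptamer on streptavidin beads without GRK2 as a quench counter-screen; 100% = bead fluorescence of DMSO wells and lower means quenching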", "conditions": "carboxyfluorescein RNA aptamer beads, flow cytometry quenching; at 10 µM; hits give low values", "units": {"fluorescence response vs DMSO": "%"}, "values": [{"smiles": "CCOCCCNC(=O)c1ccc(CS(=O)(=O)c2cccc(C(F)(F)F)c2)o1", "fluorescence response vs DMSO": 103}, {"smiles": "O=C(CCS(=O)(=O)c1ccccc1)NC1CCCC1", "fluorescence response vs DMSO": 94}, {"smiles": "COc1cccc(OC)c1C(=O)Nc1ccc(Cc2ccncc2)cc1", "fluorescence response vs DMSO": 98}, {"smiles": "CC(=O)c1ccc(N2CCN(C(=O)c3ccc4nc[nH]c4c3)CC2)cc1", "fluorescence response vs DMSO": 102}, {"smiles": "COc1ccccc1C(=O)N(Cc1ccc(C)o1)C1CCS(=O)(=O)C1", "note": "(stereo not given)", "fluorescence response vs DMSO": 98}, {"smiles": "CC1Sc2ccc(S(=O)(=O)CCC(=O)NCc3ccccc3Cl)cc2NC1=O", "note": "(stereo not given)", "fluorescence response vs DMSO": 100}, {"smiles": "CCOc1ccc(OCC)c(NC(=O)CCS(=O)(=O)c2ccc(C)cc2)c1", "fluorescence response vs DMSO": 99}, {"smiles": "COc1ccc(Cl)cc1NC(=O)CCS(=O)(=O)c1cc2c(cc1C)NC(=O)CO2", "fluorescence response vs DMSO": 98}, {"smiles": "CCc1nn(CCCN2CCN(c3cccc(Cl)c3)CC2)c(=O)n1CCOc1ccccc1", "fluorescence response vs DMSO": 100}, {"smiles": "O=C(NCCCN1CCCCCC1)c1ccc(N2CCCC2=O)cc1", "fluorescence response vs DMSO": 100}, {"smiles": "CCN1CCN(C(=O)N[C@@H](C(=O)N[C@@H]2C(=O)N3C(C(=O)O)=C(CSc4nnnn4C)CS[C@H]23)c2ccc(O)cc2)C(=O)C1=O", "fluorescence response vs DMSO": 99}, {"smiles": "Cc1nnc(SCC(=O)N2c3ccccc3C(C)(c3ccc(Cl)cc3)CC2(C)C)s1", "note": "(stereo not given)", "fluorescence response vs DMSO": 100}, {"smiles": "CCC(C)(C(=O)NC1CCCCC1)N(C)C(=O)c1ccc2c(c1)OCO2", "note": "(stereo not given)", "fluorescence response vs DMSO": 103}, {"smiles": "O=C(C1CCCN(S(=O)(=O)c2ccc([N+](=O)[O-])cc2)C1)N1CCCCC1", "note": "(stereo not given)", "fluorescence response vs DMSO": 103}, {"smiles": "O=C(NC1C2CC3CC(C2)CC1C3)c1ccc(N2CCNCC2)c([N+](=O)[O-])c1", "note": "(stereo not given)", "fluorescence response vs DMSO": 101}, {"smiles": "NC(=O)[C@H]1CC2(CC(c3cccc(NC(=O)[C@H]4CCC(=O)N4)c3)=NO2)CN1C(=O)c1ccccc1C(=O)c1ccccc1", "note": "(stereo not given in full)", "fluorescence response vs DMSO": 101}, {"smiles": "COc1ccc(Cl)cc1NC(=O)CCS(=O)(=O)c1ccc(Br)cc1", "fluorescence response vs DMSO": 101}, {"smiles": "O=[N+]([O-])c1ccccc1S(=O)(=O)Nc1cccc2cccnc12", "fluorescence response vs DMSO": 103}, {"smiles": "CCOCCc1c(O)nc(SCC(=O)NCc2ccco2)[nH]c1=O", "fluorescence response vs DMSO": 100}, {"smiles": "CCOC(=O)C1=C(N)N(c2ccc(C)cc2)C2=C(C(=O)CCC2)C1c1cccs1", "note": "(stereo not given)", "fluorescence response vs DMSO": 106}, {"smiles": "CC1CCN(C(=S)NC2CC3CCC2C3)CC1", "note": "(stereo not given)", "fluorescence response vs DMSO": 99}, {"smiles": "CN=C(Nc1cccc(S(=O)(=O)N2CCOCC2)c1)c1ccccc1", "fluorescence response vs DMSO": 110}, {"smiles": "Cc1ccc(S(=O)(=O)CC(=O)Nc2sc(C)c(C)c2C(N)=O)cc1", "fluorescence response vs DMSO": 103}, {"smiles": "COCCn1c(N)c(NCc2ccccc2)c(=O)[nH]c1=O", "fluorescence response vs DMSO": 103}, {"smiles": "COc1cc([N+](=O)[O-])cc([N+](=O)[O-])c1NC(=O)N1CCOCC1", "fluorescence response vs DMSO": 103}]}]}
